Assay results as given in the supplement of paper PMC3334620.
The full ranking holds about 33,000 sequences; the median of “E-score (-0.5 to 0.5)” is about -0.043, and the highest 2% start at about 0.37. The full list was thinned out, with the highest values kept by preference.

Molecular target: T1, Upc2 (UniProt Q12151)
T1 sequence: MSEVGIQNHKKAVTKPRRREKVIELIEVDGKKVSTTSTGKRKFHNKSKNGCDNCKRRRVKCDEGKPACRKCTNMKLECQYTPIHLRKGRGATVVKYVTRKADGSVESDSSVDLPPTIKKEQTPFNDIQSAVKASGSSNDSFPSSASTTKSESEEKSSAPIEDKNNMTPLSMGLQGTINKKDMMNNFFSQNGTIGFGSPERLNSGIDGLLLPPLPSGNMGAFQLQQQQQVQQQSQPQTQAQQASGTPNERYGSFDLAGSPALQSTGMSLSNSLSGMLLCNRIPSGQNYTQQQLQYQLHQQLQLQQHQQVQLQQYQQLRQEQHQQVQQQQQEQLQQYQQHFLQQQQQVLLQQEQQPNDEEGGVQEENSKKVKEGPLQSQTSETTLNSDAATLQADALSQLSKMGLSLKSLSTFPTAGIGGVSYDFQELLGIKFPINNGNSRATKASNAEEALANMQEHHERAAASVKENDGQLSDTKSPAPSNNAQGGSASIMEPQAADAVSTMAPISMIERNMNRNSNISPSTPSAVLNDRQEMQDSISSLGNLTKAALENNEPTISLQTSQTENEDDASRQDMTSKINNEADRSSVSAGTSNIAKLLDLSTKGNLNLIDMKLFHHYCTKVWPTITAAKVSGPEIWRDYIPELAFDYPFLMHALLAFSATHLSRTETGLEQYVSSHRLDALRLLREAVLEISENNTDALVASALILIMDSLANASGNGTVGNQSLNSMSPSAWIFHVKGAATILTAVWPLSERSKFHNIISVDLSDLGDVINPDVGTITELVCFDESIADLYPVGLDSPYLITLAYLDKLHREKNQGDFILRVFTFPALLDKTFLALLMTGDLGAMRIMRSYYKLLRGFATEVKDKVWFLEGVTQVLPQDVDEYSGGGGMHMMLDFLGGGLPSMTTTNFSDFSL
Experiment: PBM E-score (8-mer binding enrichment) (E-score (-0.5 to 0.5)); higher = stronger / more preferred TF binding
Conditions: protein concentration: 200 nM; construct: GST-full length
Outline: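 Masliner-normalised scans of fluorescent anti-GST signal were the basis for scoring. That signal came from GST-tagged yeast transcription factors applied at about 100-200 nM to double-stranded universal all-10-mer Agilent arrays on fresh or once-stripped slides. Each ungapped eight-base word, pooled with its reverse complement, received an E-score from the Universal PBM Analysis Suite.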

Sequence | PBM E-score
CGTACGCA | 0.345
ATACGCAG | 0.352
CAACGATA | 0.228
CATATACC | -0.0116
AGTGAGAG | -0.279
AACGATCG | 0.383
GACGAACA | 0.0681
CCACTTCG | 0.0558
AGAACGAC | 0.391
CGTCGATA | -0.028
AGCGAGGG | 0.245
CACGAAAG | -0.0189
GAGTTCTA | -0.141
GCCATCTA | -0.299
AAGTACGT | 0.154
CGTTAAGC | 0.432
AGGTTCAA | -0.0255
AACTGTAA | 0.103
ATAGATTC | -0.12
GACTCTCA | -0.187
TCGTAAGA | 0.399
ACGTAACA | -0.0115
ACGAACGC | 0.323
GCTTCGCA | 0.186
TGCGGCAA | -0.127
AATCTGAA | -0.00542
